{"source": "PubChem BioAssay (NCATS)", "note": "Results filed as inconclusive are left out. Active and inactive are the calls of the source. Calls follow the shape of the dose curve; as a rule, active = well fitted cell-killing curve with a large enough effect; inconclusive = small, poorly fitted or top-dose-only effect, or effect the other way; inactive = no such curve, though single readings can be large or run the other way.", "data": [{"assay": "Quantitative High-Throughput drug screen in 47 multiple myeloma cell lines against the NCATS MIPE library collection: OCIMY7_PLB cell viability assay (AID 1918987); also: nearly all actives have a fitted effect of over 65% in size; also: potency is read from the fitted curve at half-maximal effect", "details": "OCI-MY7 myeloma viability, CellTiter-Glo ATP, 48 h; series mostly up to 45.8 µM", "from_the_text": "PI: Beverly A. Mock Ph.D.\nLaboratory of Cancer Biology and Genetics,\nCenter for Cancer Research, National Cancer Institute,\nNational Institute of Health, Bethesda, Maryland\nDrug resistance and disease progression are common in multiple myeloma (MM) patients, underscoring the need for new therapeutic combinations. […] We hypothesized that effective combinations would reduce MYC expression and enhance p16 activity. […] These preclinical data identify potentially useful drug combinations for evaluation in drug-resistant MM and reveal potential mechanisms of combined drug sensitivity.\nDescribed herein is the primary MIPE qHTS used to cherrypick compounds. Validated compounds were then further tested for potential synergistic activiy.\n[1] Peat TJ, Gaikwad SM, Dubois W, Gyabaah-Kessie N, Zhang S, Gorjifard S, Phyo Z, Andres M, Hughitt VK, Simpson RM, Miller MA, Girvin AT, Taylor A, Williams D, D'Antonio N, Zhang Y, Rajagopalan A, Flietner E, Wilson K, Zhang X, Shinn P, Klumpp-Thomas C, McKnight C, Itkin Z, Chen L, Kazandijian D, Zhang J, Michalowski AM, Simmons JK, Keats J, Thomas CJ, Mock BA. Drug combinations identified by high-throughput screening promote cell cycle transition and upregulate Smad pathways in myeloma. Cancer Lett. 2023 Aug 1;568:216284. doi: 10.1016/j.canlet.2023.216284. Epub 2023 Jun 24. PMID: 37356470; PMCID: PMC10408729.\nSEQUENCE No. (e.g., 1, 2, 3, etc.); […] (e.g., Cells, Incubation, Reagent, etc.); VALUE and DESCRIPTION.\n1; Cells; 5 uL; white, solid bottom 1536-well Greiner assay plate.\n2; Compounds; 23 nL; Kalypsis pin tool (Wako USA) equipped with a 1536-well pin head to transfer to the assay plates.\n3; Incubation; 48 hours; 37C incubation.\n4; Reagent;5uL; CellTiter Glo (Promega).\n5; Detector; 425V; Luminescence; Viewlux PerkinElmer.\nNOTES (numbers refer to Sequence numbers above)\n1. The cell-based screening methods employed in this study were like those previously published. Briefly, the corresponding myeloma cell lines were screened in 1,536-well plates with 500 cells, 5-uL per well for inhibition of cell viability (assessed by measuring ATP levels with CellTiterGlo).\n2. NCATS MIPE 4.0 library of approved and investigational drugs were added using the Kalypsis pin tool. Wells treated with DMSO only for 100% viability and media only for 0% viability were used as controls.\n3. The assay plates were covered and incubated for 48 hours in a 37C, 5% CO2 incubator with controlled humidity.\n4. After 48 hours, CellTilter-GloTM luminescent substrate mix (Promega) reagent was added to the assay plate and plates we incubated for 5 min at room temperature.\n5. Signal was measured as median relative luminescence units on a ViewLux (PerkinElmer) multiplate reader.\n[1] Heske CM, Davis MI, Baumgart JT, Wilson K, Gormally MV, Chen L, Zhang X, Ceribelli M, Duveau DY, Guha R, Ferrer M, Arnaldez FI, Ji J, Tran HL, Zhang Y, Mendoza A, Helman LJ, Thomas CJ. Matrix Screen Identifies Synergistic Combination of PARP Inhibitors and Nicotinamide Phosphoribosyltransferase (NAMPT) Inhibitors in Ewing Sarcoma. Clin Cancer Res. 2017 Dec 1;23(23):7301-7311. doi: 10.1158/1078-0432.CCR-17-1121. Epub 2017 Sep 12. PMID: 28899971; PMCID: PMC6636827.", "values": [{"compound": "COC(=O)Nc1nc2ccc(S(=O)c3ccccc3)cc2[nH]1", "note": "(stereo not given)", "Potency": "7.43 µM (active)"}, {"compound": "COc1cc(NCc2ccc3nc(N)nc(N)c3c2C)cc(OC)c1OC", "Potency": "1.48 µM (active)"}, {"compound": "CNS(=O)(=O)CCc1ccc2[nH]cc(C3CCN(C)CC3)c2c1", "Potency": "0.332 µM (active)"}, {"compound": "COC(=O)Nc1nc2ccc(Sc3ccccc3)cc2[nH]1", "Potency": "0.209 µM (active)"}, {"compound": "Cc1cc(NS(=O)(=O)c2ccc(N)cc2)no1", "Potency": "16.6 µM (active)"}, {"compound": "CO[C@@H]1[C@@H](OC(N)=O)[C@@H](O)[C@H](Oc2ccc3c(O)c(NC(=O)c4ccc(O)c(CC=C(C)C)c4)c(=O)oc3c2C)OC1(C)C", "Potency": "5.9 µM (active)"}, {"compound": "Cc1ccc(S(=O)(=O)N[C@@H](Cc2ccccc2)C(=O)CCl)cc1", "Potency": "3.32 µM (active)"}, {"compound": "Nc1[nH]c(=O)ncc1F", "Potency": "inactive"}, {"compound": "Nc1nc(=S)c2[nH]cnc2[nH]1", "Potency": "1.32 µM (active)"}, {"compound": "C[C@@H]1C[C@H]2[C@@H]3CCC4=CC(=O)C=C[C@]4(C)[C@@]3(Cl)[C@@H](O)C[C@]2(C)[C@@]1(OC(=O)c1ccco1)C(=O)CCl", "Potency": "9.35 µM (active)"}, {"compound": "O=S(=O)(O)CCS", "Potency": "inactive"}, {"compound": "Cc1oc(=O)oc1CN1CCN(c2cc3c(cc2F)c(=O)c(C(=O)O)c2n3C(C)S2)CC1", "note": "(stereo not given)", "Potency": "inactive"}, {"compound": "CCCc1cc(C(N)=S)ccn1", "Potency": "inactive"}, {"compound": "Oc1c(Cl)cc(Cl)c2cccnc12", "Potency": "10.5 µM (active)"}, {"compound": "O=C(O)C1CCCN(CCC=C(c2ccccc2)c2ccccc2)C1", "note": "(stereo not given)", "Potency": "inactive"}, {"compound": "O=C(NCC1CN(c2ccc(N3CCOCC3=O)cc2)C(=O)O1)c1ccc(Cl)s1", "note": "(stereo not given)", "Potency": "inactive"}, {"compound": "COc1cc(NS(=O)(=O)c2ccc(N)cc2)nc(OC)n1", "Potency": "inactive"}, {"compound": "CN(C)CCc1c[nH]c2ccc(C[C@H]3COC(=O)N3)cc12", "Potency": "inactive"}, {"compound": "CC[C@H](C)C(=O)O[C@H]1C[C@@H](C)C=C2C=C[C@H](C)[C@H](CC[C@@H]3C[C@@H](O)CC(=O)O3)[C@H]21", "Potency": "4.69 µM (active)"}, {"compound": "C1CCC(C(CC2CCCCN2)C2CCCCC2)CC1", "note": "(stereo not given)", "Potency": "14.8 µM (active)"}, {"compound": "CC1=NN(c2ccccc2)C(=O)C1", "Potency": "inactive"}, {"compound": "CC1=CC(=O)c2ccccc2C1=O", "Potency": "33.2 µM (active)"}, {"compound": "CNC(=O)c1cc(Oc2ccc(NC(=O)Nc3ccc(Cl)c(C(F)(F)F)c3)cc2)ccn1", "Potency": "3.32 µM (active)"}, {"compound": "CC(C)OC(=O)C(C(=O)OC(C)C)=C1SC=CS1", "Potency": "inactive"}, {"compound": "COc1cc([C@@H]2c3cc4c(cc3[C@H](O)[C@H]3COC(=O)[C@H]23)OCO4)cc(OC)c1OC", "Potency": "inactive"}, {"compound": "CO[C@@]12[C@H](COC(N)=O)C3=C(C(=O)C(C)=C(N)C3=O)N1C[C@@H]1N[C@@H]12", "Potency": "18.7 µM (active)"}, {"compound": "CCCCOc1ccc(CC(=O)NO)cc1", "Potency": "16.6 µM (active)"}, {"compound": "CN1CCCC(n2nc(Cc3ccc(Cl)cc3)c3ccccc3c2=O)CC1", "note": "(stereo not given)", "Potency": "1.18 µM (active)"}, {"compound": "Nc1nc(F)nc2c1ncn2[C@@H]1O[C@H](CO)[C@@H](O)[C@@H]1O", "Potency": "0.118 µM (active)"}, {"compound": "CNC1CCCN(c2c(F)cc3c(=O)c(C(=O)O)cn(C4CC4)c3c2OC)C1", "note": "(stereo not given)", "Potency": "1.32 µM (active)"}, {"compound": "CN(C)c1ccc(C(=C2C=CC(=[N+](C)C)C=C2)c2ccc(N(C)C)cc2)cc1", "Potency": "0.0187 µM (active)"}, {"compound": "CC(C)C[C@H](NC(=O)[C@H](CCc1ccccc1)NC(=O)CN1CCOCC1)C(=O)N[C@@H](Cc1ccccc1)C(=O)N[C@@H](CC(C)C)C(=O)[C@@]1(C)CO1", "Potency": "0.0118 µM (active)"}, {"compound": "N=C(N)c1ccc(OCCCCCOc2ccc(C(=N)N)cc2)cc1", "Potency": "2.35 µM (active)"}, {"compound": "COc1ccc(C(=O)CC(=O)c2ccc(C(C)(C)C)cc2)cc1", "Potency": "3.72 µM (active)"}, {"compound": "COC(=O)Nc1nc2ccc(C(=O)c3ccccc3)cc2[nH]1", "Potency": "0.418 µM (active)"}, {"compound": "S=P(N1CC1)(N1CC1)N1CC1", "Potency": "13.2 µM (active)"}, {"compound": "N[C@@H](Cc1ccc(O)c(O)c1)C(=O)O", "Potency": "inactive"}, {"compound": "NC(=O)c1cccc(N)c1", "Potency": "4.69 µM (active)"}, {"compound": "COc1cc2nc(N3CCCN(C)CC3)nc(NC3CCN(Cc4ccccc4)CC3)c2cc1OC", "Potency": "6.62 µM (active)"}, {"compound": "CCCCc1oc2ccc(NS(C)(=O)=O)cc2c1C(=O)c1ccc(OCCCN(CCCC)CCCC)cc1", "Potency": "18.7 µM (active)"}]}]}
